Laboratory results taken from PubChem BioAssay AID602438 (Sanford-Burnham Center for Chemical Genomics, 2012).
Among all 360,000 compounds or so, about 3,100 (0.86%) were called active. The entries come from a sample that favours actives as a whole. Values without a mark were called inactive.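 Rule for the calls: active = inhibition or corrected inhibition above about 18%, plus a signal ratio from 0.5 to 1.5 (limit read from the data, passing the limit was not always enough); inactive = the rest.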

What follows are compounds tested against Neuropilin-1 (Homo sapiens) (UniProt O14786) (assay: NRP-1/CendR peptide interaction modulators – biochemical, fluorescence polarization, uHTS, primary screen (AID 602438)). Details: FAM-RPARPAR peptide binding to NRP-1, fluorescence polarization; at 25 µM; stronger effect = higher value.
Sequence of Neuropilin-1 (Homo sapiens) (O14786 whole entry, looked up): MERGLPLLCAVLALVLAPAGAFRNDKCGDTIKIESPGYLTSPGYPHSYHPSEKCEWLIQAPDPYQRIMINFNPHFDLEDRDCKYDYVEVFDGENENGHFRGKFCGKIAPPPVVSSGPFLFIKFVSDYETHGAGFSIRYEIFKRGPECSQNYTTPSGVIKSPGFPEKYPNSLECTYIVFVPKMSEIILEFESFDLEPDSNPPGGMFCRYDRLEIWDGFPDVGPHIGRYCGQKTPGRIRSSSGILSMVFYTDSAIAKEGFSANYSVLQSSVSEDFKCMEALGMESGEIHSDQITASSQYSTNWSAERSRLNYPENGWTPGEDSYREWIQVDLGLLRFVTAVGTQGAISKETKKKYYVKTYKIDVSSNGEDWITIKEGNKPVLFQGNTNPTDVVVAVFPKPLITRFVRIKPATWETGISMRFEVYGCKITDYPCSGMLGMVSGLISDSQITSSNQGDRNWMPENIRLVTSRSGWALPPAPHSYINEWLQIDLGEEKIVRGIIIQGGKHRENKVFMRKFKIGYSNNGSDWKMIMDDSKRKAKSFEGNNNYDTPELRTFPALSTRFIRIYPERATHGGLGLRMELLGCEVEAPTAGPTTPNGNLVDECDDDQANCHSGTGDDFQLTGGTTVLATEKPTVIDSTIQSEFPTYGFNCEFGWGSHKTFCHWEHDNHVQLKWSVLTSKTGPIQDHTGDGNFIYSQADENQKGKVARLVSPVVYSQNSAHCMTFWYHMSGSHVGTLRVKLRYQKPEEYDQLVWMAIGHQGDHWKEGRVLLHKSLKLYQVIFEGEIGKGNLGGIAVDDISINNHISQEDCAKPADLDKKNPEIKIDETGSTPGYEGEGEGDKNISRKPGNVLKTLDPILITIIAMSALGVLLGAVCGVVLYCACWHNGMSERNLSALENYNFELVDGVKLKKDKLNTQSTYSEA
For `O=C(COc1ccc(/C=N/NS(=O)(=O)c2ccccc2)cc1)NCCc1ccccc1`, the inhibition was 31.8% (active).
For `O=C(O)c1ccc(F)c(S(=O)(=O)Nc2ccccc2)c1`, the inhibition was -11.7%.
In the case of `Cc1ccc(C)c(OCCC(=O)OCC(=O)NC(=O)NCc2ccccc2)c1`, the inhibition is reported as -19%.
`Cc1cc(=O)oc2c(C)c(OC(C)C(=O)NC3CCN(Cc4ccccc4)CC3)ccc12` (stereo unspecified) gave an inhibition of 12.6%.
For `CN=C(c1ccccc1)c1c(C)cccc1C`, the inhibition was 1.9%.
For `CCOC(=O)C1CCN(C(=O)CN2C(=O)NC(C)(c3ccc4cc(OC)ccc4c3)C2=O)CC1` (stereo unspecified), the inhibition was -3.2%.
Compound `CCCC(C(=O)n1nc(C)cc1C)C(NS(=O)(=O)c1ccc(C)cc1)c1ccccc1` (stereo unspecified) has an inhibition of -0.9%.
`Cc1cccc(C(=O)Nc2ccccc2C(=O)NCc2cccnc2)c1` was tested, and the inhibition was 3.7%.
`CCC(C(=O)NC1CCCC1)N(C(=O)c1snc(C(N)=O)c1N)c1ccc2c(c1)OCCO2` (stereo unspecified) gave an inhibition of 5.9%.
Compound `COc1cccc(NC(=O)C2(C)CCN2C(=O)CCC2CCCC2)c1` (stereo unspecified) has an inhibition of -6.9%.
`Cc1nn(CCCC(=O)NCc2ccccc2Cl)c(=O)c2nccn12` gave an inhibition of 3.3%.
`O=P(c1cccs1)(c1cccs1)c1cccs1` gave an inhibition of 6.4%.
`CCOC(=O)c1cccnc1NC(=O)c1ccncc1` showed an inhibition of -9.5%.
`CC1CCN(C(=O)/C(=C\c2ccccc2F)NC(=O)c2ccccc2)CC1` was tested, and the inhibition was 9.8%.
Compound `COC(=O)c1c(C)[nH]c(C(=O)NCCc2ccc(S(N)(=O)=O)cc2)c1C` has an inhibition of -1.4%.
For `Cc1noc(C)c1CSc1nc2cc(S(=O)(=O)N3CCOCC3)ccc2o1`, the inhibition was 21.4% (active).
Compound `Cc1cccc(N2CCN(C(=O)c3cnn4c(C(F)F)cc(-c5ccccc5)nc34)CC2)c1C` has an inhibition of 3.9%.
`CCC(C)(C)NC(=O)c1cc([N+](=O)[O-])ccc1N1CCCCC1` showed an inhibition of 8.9%.
`COc1nc(-c2ccc(Cl)cc2)ccc1-c1noc(-c2cccs2)n1` was tested, and the inhibition was 49.1% (active).
`Cc1ccc(S(=O)(=O)NC(=O)c2cccc(C)c2)cc1` showed an inhibition of -0.5%.
`Cn1nnnc1NCc1ccc(Cl)c(Cl)c1` was tested, and the inhibition was 12.8%.
In the case of `O=C(COC(=O)c1ccccn1)NNC(=O)c1ccc([N+](=O)[O-])cc1`, the inhibition is reported as 2.2%.
With `Clc1ccc(Cc2nnc(-c3cccs3)o2)cc1` the inhibition was -15.6%.
With `CCCn1c2ccccc2c2cnn(CC(=O)NCCCN3CCCCC3CC)c(=O)c21` (stereo unspecified) the inhibition was 29.4% (active).
`CCN(C[C@H]1N[C@@](CC)(C(=O)OC)[C@H]2C(=O)N(C)C(=O)[C@@H]12)C(=O)Nc1ccc(F)cc1` was tested, and the inhibition was 33.4% (active).
In the case of `COc1cccc(NC(=O)N2CCC(NC(=O)C(Cc3cccc(C)c3)NC(C)=O)CC2)c1` (stereo unspecified), the inhibition is reported as 9.8%.
With `COc1c(O)ccc2c1CN1CCc3cc4c(cc3C1C2)OCO4` (stereo unspecified) the inhibition was 30% (active).
In the case of `COc1ccc(-c2nonc2NC(=O)c2oc3ccc(F)cc3c2C)cc1OC`, the inhibition is reported as 30.3% (active).
Work on `NNC(=O)C1CCCn2c1nc1sc3c(c1c2=O)CCCC3` (stereo unspecified) yielded an inhibition of 1.2%.
For `Cc1ccc(S(=O)(=O)NNC(=O)/C=C/c2cccc(F)c2)cc1`, the inhibition was 20.7% (active).
For `OCC[C@H]1C[C@H](O)[C@@H](O)[C@]2(CCCCO2)O1`, the inhibition was 28.3% (active).
With `COc1ccc(COCCN2CCN(S(=O)(=O)c3ccccc3)CCC2=O)cc1` the inhibition was 28.5% (active).
In the case of `COc1ccc(OC)c(S(=O)(=O)NCCC(C)C)c1`, the inhibition is reported as 6.4%.
Compound `O=C(C1CCCO1)N(c1ccc(F)cc1)C1C=CS(=O)(=O)C1` (stereo unspecified) has an inhibition of -10.6%.
For `CCc1nc2c(OCc3ccc(C(F)(F)F)cc3)cccn2c1N(C)C(=O)CC(C)C`, the inhibition was 22.7% (active).
With `CCc1nonc1NC(=O)c1oc2ccc(Cl)cc2c1C` the inhibition was 13.2%.
Compound `Cc1ccc(S(=O)(=O)NC2(C(F)(F)F)NC(=O)N(CCc3ccccc3)C2=O)cc1` (stereo unspecified) has an inhibition of 11.7%.
Work on `COc1ccc(NS(=O)(=O)c2ccc(Oc3c(C#N)cccc3C#N)cc2)cc1` yielded an inhibition of 6.6%.
`CN(C)/C(=N\OC(=O)c1ccccc1)c1nonc1N` was tested, and the inhibition was 2%.
With `COc1ccccc1C1C(C(N)=O)=C(C)Nc2nc(CCCO)nn21` (stereo unspecified) the inhibition was 3.8%.
Compound `Cc1ccc2c(c1)C1CN(C)CCC1N2C(=S)Nc1ccc(Cl)cc1Cl` (stereo unspecified) has an inhibition of -11.4%.
`COCCNC(=O)C1CCCN(Cc2ccccc2Cl)CC1` (stereo unspecified) was tested, and the inhibition was 2%.
Work on `N#Cc1ccc(C(=O)Nc2nc(-c3cccs3)c(C(=O)C(F)(F)F)s2)cc1` yielded an inhibition of 2.3%.
With `CN(C)S(=O)(=O)Oc1ccccc1C(=O)Nc1ccccc1Cl` the inhibition was 50.6% (active).
Compound `COc1cc(OC)c2c(-c3cccc(-c4cccc(N)c4)c3)cc(=O)oc2c1` has an inhibition of -8.2%.
For `COc1cccc(/C=N/NC(=O)C(=O)N2CCCC2)c1`, the inhibition was -7.9%.
In the case of `COc1cc(Br)c(-c2sc(Nc3ccccc3)n[n+]2-c2ccccc2)cc1OC`, the inhibition is reported as 23.7% (active).
`CC(OC(=O)c1cccnc1Cl)C(=O)NC1CCCCC1` (stereo unspecified) showed an inhibition of 0.1%.
Compound `CCCc1ccc(S(=O)(=O)N2CCN(C(=O)c3cc(C)on3)CC2)cc1` has an inhibition of 1.7%.
Work on `COc1cccc(CNC(=O)CN(C)S(=O)(=O)c2ccc3c(c2)c(=O)n(C)c(=O)n3C)c1` yielded an inhibition of -1.6%.
In the case of `COc1cccc(-c2cc3nc(NCc4ccccc4OC)n(C)c(=O)c3s2)c1`, the inhibition is reported as 9.9%.
With `CC(C)C1Cc2[nH][nH]c(=O)c2C(c2ccc(Cl)cc2)O1` (stereo unspecified) the inhibition was -4.6%.
`CN(C)C(=O)COC(=O)c1cccc(S(=O)(=O)N2CC3(C)CC2CC(C)(C)C3)c1` (stereo unspecified) gave an inhibition of 9.7%.
`Cc1nnc(SCC(=O)NC(=O)NC2CCCC2)n1N` was tested, and the inhibition was 30.1% (active).
With `CCc1nc(SCC(=O)Nc2ccccc2OC)n[nH]1` the inhibition was 4.2%.
For `CCN1C(=O)N[C@@H](c2ccccc2)[C@H](C(C)=O)[C@H]1C`, the inhibition was 7.8%.
Work on `COC(=O)CCCC1=CC2=CC(=O)C(C)(OC(=O)c3cccs3)C(=O)C2=CN1c1cccc(C#N)c1` (stereo unspecified) yielded an inhibition of -18.7%.
For `CCOC(=O)C1=CCC(c2ccc(F)cc2)N(S(=O)(=O)c2ccc(C)cc2)C1` (stereo unspecified), the inhibition was 19.9% (active).
For `COc1ccccc1NC(=S)N1CCC(NC(=O)C23CC4CC(CC(C4)C2)C3)CC1`, the inhibition was -1.5%.
Work on `CC(C)(C)OC(=O)C[C@@H]1C/C=C\C[C@@H](CC(=O)N(CCO)Cc2ccccc2)C(=O)N[C@H](Cc2ccccc2)COC1=O` yielded an inhibition of -9.4%.
For `Cc1cc(C)c(C(=O)CSc2nc(C)cc(=O)[nH]2)c(C)c1`, the inhibition was 26.7% (active).
`CC[C@@]1(C(=O)OC)N[C@H](CN(C)C(C)=O)[C@@H]2C(=O)N(C)C(=O)[C@@H]21` showed an inhibition of -0.8%.
With `CCOc1ccc(CCNC(=O)CSc2cc(=O)n(C)c3ccc(Cl)cc23)cc1OCC` the inhibition was 4.1%.
In the case of `CC(C)(CNC(=O)c1cc(=O)[nH]c2ccccc12)N1CCOCC1`, the inhibition is reported as 9.2%.
`CC(C)C(C(=O)NCc1ccco1)N(CC1CCCO1)C(=O)CNS(=O)(=O)c1ccc(F)cc1` (stereo unspecified) was tested, and the inhibition was 15.8%.
`CCOC(=O)Nc1sc(C(=O)N(C)C)c(C)c1C(=O)OCC` was tested, and the inhibition was 26.1% (active).
`Cc1ccc(-c2nc(C)sc2CC(=O)OCC(=O)Nc2c(F)cccc2F)cc1` was tested, and the inhibition was 24.9% (active).
Compound `CC(C)Oc1ccc(CC(=O)NNC(=S)Nc2ccc(Br)cc2)cc1` has an inhibition of 1.7%.
With `COc1ccc(CC(=O)OC(C)C(=O)Nc2ccc(S(N)(=O)=O)cc2)cc1` (stereo unspecified) the inhibition was -4.6%.
Compound `CCC(=O)c1cn(CCOc2ccccc2OC)c2ccccc12` has an inhibition of -7%.
In the case of `Cc1nn(C)c(Cl)c1CN1CCC(n2nccc2NC(=O)C2CCCC2)CC1`, the inhibition is reported as -2.2%.
Compound `O=C1C2C3C=CC(C3)C2C(=O)N1c1ccc(-c2nc3ccccc3c(=O)o2)cc1` (stereo unspecified) has an inhibition of 0.6%.
Work on `CC1(C(=O)NS(=O)(=O)c2ccccc2Cl)CCN1C(=O)c1cccc(F)c1` (stereo unspecified) yielded an inhibition of 6.5%.
With `C=C(C)C1CC=C(C)/C(=N/NC(=O)CCCNc2cccc(C)c2)C1` (stereo unspecified) the inhibition was 1.4%.
`COc1ccc(CCc2nc(-c3cccs3)no2)cc1` was tested, and the inhibition was -5.8%.
In the case of `CC1CC(C)CN(S(=O)(=O)c2ccc(C(=O)NN3CCOCC3)cc2)C1` (stereo unspecified), the inhibition is reported as -2.9%.
In the case of `CCN(C(=O)COC(=O)c1ccccc1O)c1cccc2ccccc12`, the inhibition is reported as 6.5%.
`CCN(CC)S(=O)(=O)c1ccc2[nH]cc(C(=O)NCCc3ccccc3)c(=O)c2c1` gave an inhibition of 8.6%.
`O=C(C1CCN(CC2CCCCC2)CC1)N1CCCC1` was tested, and the inhibition was 10.7%.
`CC12COC3(C(=O)Nc4ccc(Cl)cn4)CC1CCC32C` (stereo unspecified) was tested, and the inhibition was -0.2%.
In the case of `CC(=O)NC(CC(=O)Nc1nc(-c2ccccc2)c(C(C)=O)s1)c1ccccc1` (stereo unspecified), the inhibition is reported as -4.6%.
`CCOC(=O)N1CCN(C(=O)c2nn(-c3ccc(C)cc3)c(=O)c3c2c2ccccc2n3C)CC1` was tested, and the inhibition was 17.7% (active).
Work on `Cc1cccc(NC(=O)CN2CCCN(S(=O)(=O)c3ccc(Br)s3)CC2)c1` yielded an inhibition of 1.1%.
With `O=C1c2ccccc2C(O)N1Cc1ccccc1` (stereo unspecified) the inhibition was -0.3%.
Compound `CNC(=O)N1c2ccccc2C=Cc2ccccc21` has an inhibition of 2.6%.
`Nc1cccc(-c2cncc(N3CCN(Cc4ccccn4)CC3)n2)c1` was tested, and the inhibition was 1.6%.
Compound `CC(C)(C)NC(=O)C(c1ccncc1)N(C(=O)CNC(=O)c1ccco1)c1ccc2c(c1)OCO2` (stereo unspecified) has an inhibition of 4%.
In the case of `COC(=O)c1cccc(NC(=O)CSc2nc(C)cc(=O)[nH]2)c1`, the inhibition is reported as -10.7%.
Compound `CC1=NN(C(=O)c2ccc(Br)cc2)C(O)(c2ccccc2)C1` (stereo unspecified) has an inhibition of -3%.
Compound `C=CCN1CCN(c2ccncc2S(=O)(=O)N2CCN(C)CC2)CC1` has an inhibition of 1.6%.
`COc1ccc(NC(=O)c2ccccc2CC[N+](=O)[O-])cc1` gave an inhibition of 5.3%.
